Screening data: PubChem BioAssay, The Scripps Research Institute Molecular Screening Center
This is a sample that favours compounds with a hit; in the whole collection about 3.5% have one here.
FBW7 activator – human FBW7 E3 ligase activation, primary screen | actives 0.13% (n = 650,000) | AlphaScreen FBW7–phospho-cyclin E peptide binding, activator screen | AID 1259310 | normalized activity (activation), % at 26.1 µM | Q969H0; in the data active means normalized activity above about 1.9%;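 further: purified mutant Fbw7 with reduced substrate affinity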
GPR151 activ – human GPR151 activation; Q8TDV0; PathHunter beta-arrestin GPR151 cells, luminescence; activation, % at 11.2 µM; actives 1% (n = 650,000); AID 1508602; in the data active means activation above about 4.9%;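 further: 0% = median of compound wells and 100% = cells with positive control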
MITF primary – human MITF inhibition, primary screen. AlphaScreen MITF homodimerization, bead proximity signal. actives 0.91% (n = 650,000). inhibition, % at 2.6 µM. O75030. AID 1259374; in the data active means inhibition above about 50%;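 further: 0% = vehicle wells with protein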
Target sequence (O75030 whole entry, looked up): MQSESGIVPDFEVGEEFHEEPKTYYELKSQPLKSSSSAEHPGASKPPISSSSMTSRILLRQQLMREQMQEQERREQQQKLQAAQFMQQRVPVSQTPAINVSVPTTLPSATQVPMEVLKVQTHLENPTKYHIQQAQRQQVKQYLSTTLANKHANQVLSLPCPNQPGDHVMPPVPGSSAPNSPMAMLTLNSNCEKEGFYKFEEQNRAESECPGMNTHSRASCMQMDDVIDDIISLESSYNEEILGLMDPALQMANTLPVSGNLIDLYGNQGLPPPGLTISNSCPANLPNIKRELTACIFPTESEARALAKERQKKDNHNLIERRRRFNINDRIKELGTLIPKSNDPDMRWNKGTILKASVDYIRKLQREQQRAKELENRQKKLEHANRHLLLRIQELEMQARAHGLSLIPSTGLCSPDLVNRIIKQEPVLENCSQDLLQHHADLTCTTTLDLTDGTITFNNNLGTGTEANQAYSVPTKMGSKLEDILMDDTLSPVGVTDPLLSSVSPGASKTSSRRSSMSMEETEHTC
TEAD-YAP inh – TEAD-YAP interaction inhibition | HEK-TIYL cells, TEAD-Gal4/YAP UAS-luciferase luminescence | inhibition, % at 9.12 µM | actives 1.4% (n = 640,000); in the data active means inhibition above about 32%;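 further: 0% = median of test compound wells and 100% = reference inhibitor wells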
MITF confirm – confirmation of human MITF inhibitors | shares compounds with MITF primary | AlphaScreen MITF homodimerization, biotin/His-MITF beads | inhibition, % at 2.6 µM | actives 16% (n = 4,700);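 active means inhibition above a cutoff derived from the DMSO control wells, cut at about 28% in these data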;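 further: 0% = MITF dimer wells with DMSO only; inhibitors lower the bead chemiluminescence by keeping MITF from dimerizing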
AS interf DR – optically interferes with AlphaScreen signal in dose response. shares compounds with MITF primary. IC50, µM. AlphaScreen optical interference counterscreen, cell-free. actives 6% (n = 480); call rule not given here
AlphaScreen intf2 – counter-screen: compounds optically interfering with AlphaScreen | shares compounds with MITF primary | LysRS AlphaScreen counterscreen, signal interference, triplicate | inhibition, % at 2.6 µM | actives 7.6% (n = 4,700);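 active means inhibition above a cutoff derived from the DMSO control wells, cut at about 30% in these data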
* marks the source's active call; other numbers are inactive results; · = not tested or not shown; ! = repeats disagree.

SMILES	FBW7 activator	GPR151 activ	MITF primary	TEAD-YAP inh	MITF confirm	AlphaScreen intf2	others
Cc1ccc(/C=C2/NC(=O)N(c3cccc(Cl)c3)C2=O)cc1	0	0	9	-14	·	·
COc1cccc(CN2CCN(Cc3ccccc3[N+](=O)[O-])CC2)c1OC	-1	-1	61*	-6	21	27
Cc1[nH]c2c(-n3c(C)cc(C(F)(F)F)cc3=O)cccc2c1C	0	1	53*	3	9	12
O=C(NCc1ccccc1)N1CCN2C(=O)[C@@H]3CSCN3C(=O)[C@H]2C1	0	-1	75*	2	75*	-5	AS interf DR=>6.5
Cc1cc(NC(=O)c2ccccc2)n(-c2nc3ccccc3[nH]2)n1	0	-2	11	4	·	·
CC(=O)Nc1ccc(N/C(C)=C\C(=O)c2ccccc2)cc1	0	1	7	3	·	·
CC1CCCN(C(=O)C2CCN(Cc3cccc(O)c3)CC2)C1 (stereo not given)	0	0	18	2	·	·
CN(CCn1ccnc1)c1nc2nonc2nc1NCc1ccccc1	0	2	6	0	·	·
CC(=O)Nc1ccc(S(=O)(=O)N2CCN(C3Cc4ccccc4C3)CC2)cc1	0	-1	9	-12	·	·
Cc1ccc2c3c(ccc2n1)NC1=C(C(=O)CCC1)C3c1ccccn1 (stereo not given)	0	0	63*	-19	-3	5
COc1ccc(/C(O)=C2/C(=O)C(=O)N(CCN3CCOCC3)C2c2ccccc2F)cc1 (stereo not given)	0	0	0	-2	·	·
C/C=C\C1=C(C(=O)O)N2C(=O)C(NC(=O)C(N)c3ccc(O)cc3)C2SC1 (stereo not given)	0	-1	51*	-10	28*	5	AS interf DR=>6.5
O=C(NCc1ccccc1)c1cccc(-c2cccs2)c1	0	-1	29	4	·	·
COc1cccc(Nc2cc(N3CCC4(CC3)OCCO4)c3noc4c3c2C(=O)c2ccccc2-4)c1	0	-1	21	-1	·	·
COc1cc2nc(CN3CCCC3c3nccs3)nc(N)c2cc1OC (stereo not given)	0	0	64*	30	61*	99*
Cc1ncn(-c2ccc(Nc3nccc(-c4cncc(N5CCC(O)CC5)c4)n3)cc2)n1	0	0	5	74*	·	·
O=C(c1ccc(F)cc1)N1CCN(Cc2cccnc2)CC1	0	-1	72*	1	8	6
COC(=O)c1c(NC(=O)CSc2nnc3cc(C)c4ccccc4n23)sc2c1CCC(C)C2 (stereo not given)	0	0	0	-5	·	·
CCc1ccc2c(c1)C(c1ccc(O)c(C)c1)(c1ccc(O)c(C)c1)C(=O)N2	0	1	7	-2	·	·
FC(F)(F)c1ccccc1CN1CCN(Cc2cccc(Cl)c2)CC1	0	1	69*	-6	18	22
O=C(NCCN1CCOCC1)c1cccc(CN(C(=O)c2nc3ccc(-c4cn[nH]c4)cc3s2)C2CC2)c1	2	1	66*	15	73*	6	AS interf DR=>6.5
CCn1c2ccccc2c2cc(CN3CCN(S(=O)(=O)CC)CC3)ccc21	0	-1	53*	-2	14	10
CCc1nnc(NC(=O)c2ccccc2[N+](=O)[O-])s1	0	1	2	-5	·	·
COc1ccc(CN2CCN(Cc3cccc(Cl)c3)CC2)cc1OC	0	3	82*	9	9	18
O=C(N=NC(=O)c1ccc2c(O)n(CC3CCCO3)c(O)c2c1)c1cccc([N+](=O)[O-])c1 (stereo not given)	0	-2	13	17	·	·
COc1ccc(C2NC(=O)NC3=C2C(=O)N(CC2CCCO2)C3)cc1 (stereo not given)	0	1	-4	-1	·	·
CN(C)c1ccc(C2NCC(CSc3nnc(Nc4ccccc4F)s3)O2)cc1 (stereo not given)	1	-1	13	-38	·	·
COc1cc(C2C(C#N)=C(N)OC3=C2C(=O)CC(c2ccco2)C3)cc(OC)c1O (stereo not given)	0	-1	10	-4	·	·
CC(C)(C)c1csc(CN2CCN(CC(=O)N3CCOCC3)CC2)n1	0	-1	54*	-3	0	4
